# Test results: PubChem BioAssay AID720708 (National Center for Advancing Translational Sciences (NCATS), 2013)
# Out of some 360,000 compounds screened, about 660 (0.18%) were called active. Not shown: some 2% with an inconclusive outcome. For the sample, actives were picked, then their nearest neighbours and some compounds at random. A number with no mark means an inactive call. Calls follow the shape of the dose curve; as a rule, active = well fitted inhibition curve with a large enough effect; inconclusive = small, poorly fitted or top-dose-only effect; inactive = no such curve, though single readings can be large or run the other way.
# Biological target: Rap guanine nucleotide exchange factor 4 (Homo sapiens) (UniProt Q8WZA2)
# Experiment: qHTS for Antagonist of cAMP-regulated guanine nucleotide exchange factor 2 (EPAC2): primary screen; also: nearly all actives have a fitted effect of over 45% in size
# Details: EPAC2 GEF exchange of Rap1B-BODIPY-GDP, fluorescence; series mostly up to 114 µM; activity, negative = inhibition: at the top concentration
# Source text: In multi-cellular eukaryotic organisms, the effects of cAMP are transduced by two ubiquitously-expressed intracellular cAMP receptors, the classic protein kinase A/cAMP-dependent protein kinase (PKA/cAPK) and the more recently discovered exchange protein directly activated by cAMP/cAMP-regulated guanine nucleotide exchange factor (EPAC/cAMP-GEF). Both PKA and EPAC are ubiquitously expressed in all tissues, and an increase in intracellular cAMP levels will lead to the activation of both PKA and EPAC. Therefore, careful dissections of the individual role and relative contribution of EPAC and PKA within the overall cAMP signaling in various model systems are critical for further elucidating the mechanism of cAMP signaling. To date no EPAC-specific antagonists and agonist, as well as isoform-specific agonists have been reported, and developing EPAC-specific pharmacological probes to determine the physiological functions that EPAC play in the overall cAMP-mediated signaling remains a major challenge within the research field. Furthermore, identified regulators of EPAC may lead to new mechanism-based therapeutic strategies specifically targeting the EPAC / cAMP-signaling components as EPAC has been implicated to play important roles in major human pathological conditions such as diabetes, heart disease, and cancer.
# This qHTS will be used to screen the Molecular Libraries Small Molecule Repository (MLSMR) as a concentration-titration series using the NCGC unique quantitative screening (qHTS) platform to find inhibitors for EPAC2. In addition, this assay will also be used as a counterscreen for the EPAC1 qHTS. This fluorescent based assay is developed and validated for EPAC2 that measures exchange using EPAC effector Rap1 complex with BODIPY-GDP, a GDP analog with a tethered fluorophores. Inhibitors are identified by monitoring the change in fluorescence signal as the exchanged free BODIPY-GDP has a reduced fluorescence compared to Rap1-bound BODIPY-GDP. Decrease in signal (inhibition) is the desired outcome for the EPAC2 antagonist while no activity in this assay is desired for the EPAC1 antagonist counterscreen.
# NIH Chemical Genomics Center [NCGC]
# NIH Molecular Libraries Probe Centers Network [MLPCN]
# Assay Submitter (PI): Xiaodong Cheng, The University of Texas, Medical Branch
# Briefly, three uL of reagents (100 nM EPAC2, 250 nM RAP1B-BODIPY-GDP, 50 uM GDP) were dispensed into a 1536-well Greiner black solid-bottom medium binding assay plate. Controls and test compounds (23 nL) were transferred to the plate via a Kalypsys pin tool equipped with a 1536-pin array. The plates were centrifuged at 1,000 rpm for 15 seconds followed by 5 minute incubation at room temperature. The assay plates were read at 5 minute intervals for 30 minutes in the ViewLux plate reader using 480nm excitation and 540nm emission filters. The results were normalized to the agonist positive control ATA and DMSO.
# % is scaled to controls: 0 for no effect and ±100 for the full control effect; potency is read from the fitted curve at half-maximal effect.
# Rap guanine nucleotide exchange factor 4 (Homo sapiens), sequence (Q8WZA2 whole entry, looked up): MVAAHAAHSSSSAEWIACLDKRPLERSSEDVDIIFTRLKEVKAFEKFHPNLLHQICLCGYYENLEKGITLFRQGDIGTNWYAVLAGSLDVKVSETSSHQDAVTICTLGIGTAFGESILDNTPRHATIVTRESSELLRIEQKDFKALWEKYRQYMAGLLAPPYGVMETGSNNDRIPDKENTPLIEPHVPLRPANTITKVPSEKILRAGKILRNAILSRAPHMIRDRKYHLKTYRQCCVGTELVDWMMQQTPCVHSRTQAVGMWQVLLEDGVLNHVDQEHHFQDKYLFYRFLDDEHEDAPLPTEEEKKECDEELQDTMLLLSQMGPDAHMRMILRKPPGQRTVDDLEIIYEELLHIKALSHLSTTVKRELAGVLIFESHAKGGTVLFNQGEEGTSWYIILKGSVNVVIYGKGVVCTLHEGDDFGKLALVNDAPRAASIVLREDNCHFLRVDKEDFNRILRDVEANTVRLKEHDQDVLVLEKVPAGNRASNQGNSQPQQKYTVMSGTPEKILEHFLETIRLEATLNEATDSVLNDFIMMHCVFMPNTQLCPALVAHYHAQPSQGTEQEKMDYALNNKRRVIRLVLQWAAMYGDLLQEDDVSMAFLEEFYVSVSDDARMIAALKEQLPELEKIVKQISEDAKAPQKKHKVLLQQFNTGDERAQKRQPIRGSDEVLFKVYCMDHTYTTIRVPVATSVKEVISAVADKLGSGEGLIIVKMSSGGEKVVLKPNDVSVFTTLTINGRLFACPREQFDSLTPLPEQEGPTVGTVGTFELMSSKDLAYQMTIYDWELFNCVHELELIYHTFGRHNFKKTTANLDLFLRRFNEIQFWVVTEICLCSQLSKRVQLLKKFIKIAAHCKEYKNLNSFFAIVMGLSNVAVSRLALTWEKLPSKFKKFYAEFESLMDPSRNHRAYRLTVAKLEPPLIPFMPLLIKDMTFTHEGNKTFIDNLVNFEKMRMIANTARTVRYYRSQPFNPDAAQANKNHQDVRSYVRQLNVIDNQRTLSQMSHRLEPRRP
SMILES,Potency,"activity, negative = inhibition"
O=C(OCCN1CCOCC1)C1(c2ccccc2)CCCC1,–,-2.62%
ClC(Cl)(Cl)c1ccccc1,–,-7.81%
COC(=O)C(c1ccccc1)N1CCCCCC1 (stereo not given),–,12.7%
CC(c1ccccc1)(c1ccccc1)c1ccncc1,35.5 µM (active),–
Cc1ccc(-n2c(O)c(C=NCC3CCCO3)c(=O)[nH]c2=O)c(C)c1 (stereo not given),–,-6.22%
COC(=O)C1=C(c2cc3ccccc3s2)C[C@@H]2CC[C@H]1N2C(=O)NCc1cccc2ccccc12,–,-8.1%
CCCC[N+]1(C)C2CC(OC(=O)C(CO)c3ccccc3)CC1C1OC12 (stereo not given),–,-8.66%
CCOP(=O)(OCC)C(NC(=O)c1ccc(OC)cc1)C(Cl)(Cl)Cl (stereo not given),–,2.33%
CC(=O)N(C1=NCCCS1)c1ccccc1F,–,9.69%
CN(c1ccccc1)c1ccc([N+](=O)[O-])c2nonc12,–,-14.7%
O=C(CN1CCCCC1)Nc1ccc(Br)cc1C(=O)c1ccccc1Cl,–,-0.013%
C[C@]12CC[C@H](O)C[C@H]1CC[C@@H]1C2CC[C@]2(C)[C@@H](C3=CC(=O)OC3)[C@@H](O)C[C@]12O (stereo not given in full),–,-0.19%
CCOC(=O)[C@]12Cc3ccccc3[C@H]1N(C1CCCCC1)C(=O)c1cc(OC)ccc12,3.16 µM (active),–
Oc1cc2c(cc1CN1CCN(c3ccccc3)CC1)OCO2,–,1.4%
CC1=CC(=Cc2sc3ccccc3[n+]2C)C=C(C)O1,–,3.92%
CCOP(=O)(OCC)C(Cc1ccccc1)N=C(c1ccccc1)c1ccccc1 (stereo not given),35.5 µM (active),–
CCOP(=O)(OCC)C(NC(=O)c1ccc(C)cc1)C(Cl)(Cl)Cl (stereo not given),–,8.74%
COC(=O)N1C(c2ccccc2)C1c1ccccc1 (stereo not given),31.6 µM (active),–
Cn1c(O)c(C(=Nc2ccc(F)cc2)c2ccccc2)c(=O)n(C)c1=O,–,13.4%
O=C(NC(c1ccc(Cl)cc1)P(=O)(Oc1ccccc1)Oc1ccccc1)OCc1ccccc1 (stereo not given),–,16.5%
